In ChEMBL document CHEMBL3988442, “University of Dundee, Small-Polar-MMV Screening Library” (2021):
The whole screen tested about 67,000 compounds, of which about 300 (0.45%) showed an effect of 50% or more. What follows is part of a selection rich in strong results, with near analogues and random picks from the rest.

What follows are molecules tested against Polyketide synthase Pks13 (Mycobacterium tuberculosis (strain ATCC 25618 / H37Rv)) (UniProt I6X8D2) (assay: Mycobacterium tuberculosis Polyketide synthase 13 Thioesterase (PKS13)). Details: 30 µM.
Type: functional
Design: scale not given: in the data most compounds retested in dose-response had high values

Polyketide synthase Pks13 (Mycobacterium tuberculosis (strain ATCC 25618 / H37Rv)), sequence (I6X8D2 whole entry): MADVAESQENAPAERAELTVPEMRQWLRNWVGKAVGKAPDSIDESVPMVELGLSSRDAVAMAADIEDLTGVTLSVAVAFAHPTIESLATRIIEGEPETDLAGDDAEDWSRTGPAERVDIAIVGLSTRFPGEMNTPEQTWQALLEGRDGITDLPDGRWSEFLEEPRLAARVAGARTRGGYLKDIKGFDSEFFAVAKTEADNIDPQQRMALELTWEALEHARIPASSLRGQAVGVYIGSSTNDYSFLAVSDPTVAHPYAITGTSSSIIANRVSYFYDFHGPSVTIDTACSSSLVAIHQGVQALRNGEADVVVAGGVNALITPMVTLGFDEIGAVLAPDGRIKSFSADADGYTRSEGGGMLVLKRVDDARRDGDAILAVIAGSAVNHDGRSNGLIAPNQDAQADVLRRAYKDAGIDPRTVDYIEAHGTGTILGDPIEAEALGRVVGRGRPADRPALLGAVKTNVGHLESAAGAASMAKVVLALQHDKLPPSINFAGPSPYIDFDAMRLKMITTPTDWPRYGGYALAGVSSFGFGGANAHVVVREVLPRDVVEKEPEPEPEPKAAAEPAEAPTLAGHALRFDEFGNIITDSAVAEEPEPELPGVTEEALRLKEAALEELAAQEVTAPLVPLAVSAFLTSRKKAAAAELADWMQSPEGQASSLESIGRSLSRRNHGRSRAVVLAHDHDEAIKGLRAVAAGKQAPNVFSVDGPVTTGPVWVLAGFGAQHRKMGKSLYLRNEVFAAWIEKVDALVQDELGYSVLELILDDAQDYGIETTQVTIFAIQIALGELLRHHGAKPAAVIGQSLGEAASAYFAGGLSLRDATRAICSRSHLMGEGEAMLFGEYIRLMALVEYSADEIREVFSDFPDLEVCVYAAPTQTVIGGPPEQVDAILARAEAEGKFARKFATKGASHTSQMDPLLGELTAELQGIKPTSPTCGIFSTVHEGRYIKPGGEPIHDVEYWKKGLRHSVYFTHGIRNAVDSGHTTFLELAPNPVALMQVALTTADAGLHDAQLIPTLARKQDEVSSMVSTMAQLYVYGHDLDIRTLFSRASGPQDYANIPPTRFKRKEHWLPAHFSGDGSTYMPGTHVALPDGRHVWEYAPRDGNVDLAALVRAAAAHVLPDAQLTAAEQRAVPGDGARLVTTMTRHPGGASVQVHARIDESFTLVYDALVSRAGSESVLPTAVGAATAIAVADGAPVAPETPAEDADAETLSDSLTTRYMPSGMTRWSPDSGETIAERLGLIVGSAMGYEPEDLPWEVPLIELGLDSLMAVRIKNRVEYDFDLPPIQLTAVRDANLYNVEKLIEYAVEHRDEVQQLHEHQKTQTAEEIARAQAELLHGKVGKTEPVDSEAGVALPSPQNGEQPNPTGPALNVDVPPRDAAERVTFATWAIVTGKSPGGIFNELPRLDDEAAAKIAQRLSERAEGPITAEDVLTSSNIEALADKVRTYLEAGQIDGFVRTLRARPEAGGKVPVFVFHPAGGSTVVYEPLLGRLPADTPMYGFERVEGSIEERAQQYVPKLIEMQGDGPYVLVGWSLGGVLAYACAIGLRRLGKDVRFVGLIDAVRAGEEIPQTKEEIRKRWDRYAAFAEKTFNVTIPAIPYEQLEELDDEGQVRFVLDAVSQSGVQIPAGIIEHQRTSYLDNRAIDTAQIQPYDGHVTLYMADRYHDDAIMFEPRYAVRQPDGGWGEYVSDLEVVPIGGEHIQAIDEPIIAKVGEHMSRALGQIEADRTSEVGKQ

Row | SMILES | Percent Effect [%]
1 | CN(C)[C@H]1C[C@@H](Cc2cc(CO)on2)C1(C)C | -32.8
2 | C/C(NC(=O)c1ccccn1)=C1\C(=O)C[C@@H]2[C@H]1C2(C)C | 37.5
3 | Clc1cccc(-c2noc(CCN3CCN(c4ccncc4)CC3)n2)c1 | -57.2
4 | Cc1nn(C)cc1C1=NS(=O)(=O)N(C)C(C(=O)Nc2ccc(Br)cc2)=C1 | 57.7
5 | CNC(=O)[C@H]1C[C@@H]2CN(Cc3ccc(C)cc3)C[C@H]1O2 | -2.73
6 | CCOc1c(Cl)cc(/C=C/c2ncc(C(=O)O)s2)cc1OC | 23.8
7 | Cn1cc(CN2CC[C@@H]3[C@@H]2CCN3C(=O)Cc2cccc(F)c2)cn1 | -2.13
8 | c1ccc(-c2cc(CN3C[C@@H]4CC[C@H](C3)N(CC3CCC3)C4)on2)cc1 | -48.3
9 | CCN(CC)C(=O)c1nnc2ccc(N3CCOCC3)cc2n1 | 51.7
10 | c1ccc(N2CCOCC3(CCCN(c4nccs4)C3)C2)nc1 (stereo not drawn) | 66
11 | CN(C)c1ccc(-c2nnc([C@H]3CCN(C4CCCCC4)C3)o2)cc1 | 58.9
12 | Cc1cc(NCc2cccc(C#N)c2)ccc1C(=O)N(C)C | -4.66
13 | CCNc1ncc(-c2cc(-c3ccn(C)c3)nc(N)c2C#N)cn1 | 5.42
14 | CCN(CC)c1nc2sc(C(=O)NC(C)(C)C(=O)OC)cc2s1 | 39.6
15 | O=C(Cc1cccc(F)c1)N1CCN2C[C@H](Oc3cncnc3)C[C@H]2C1 | -1.46
16 | Cc1noc(C)c1CN1C(=O)[C@H]2CC[C@@H]1CN(Cc1nccs1)C2 | -22.4
17 | O=C1O[C@@H]2CN(C3CCOCC3)C[C@@H]2N1CCCc1ccc(F)cc1 | 1.75
18 | CCCS(=O)(=O)N1C[C@H]2C[C@H](C(=O)N3CCOCC3)[C@@H](C1)O2 | -22.9
19 | CC(C)=CCN1C[C@H]2CC[C@@H]1CN(C(=O)c1c[nH]c(=O)c(Cl)c1)C2 | -3.37
20 | CCN1CCC(N[C@@H]2CC[C@@H]2NC(=O)Cc2csc(C)n2)CC1 | 64.6
21 | CCc1nnc(Nc2cccc(C3CCN(C(C)=O)CC3)n2)s1 | 86.9
22 | CN(C)C(=O)c1cc(-c2cnc(N)nc2)nc2cc(F)ccc12 | -19.1
23 | Cn1cc(Br)c(C(=O)NCCCn2cc(Br)cn2)n1 | 27.2
24 | CCc1[nH]c2c(CNc3nc(C)cc(NC)n3)cc(C)cc2c1C | 146
25 | CCCNC(=O)CCNc1cncc(-n2nc(C)cc2C)n1 | 52
26 | O=C(c1ccsc1)N1CCN2C[C@H](OCc3ccccn3)C[C@H]2C1 | -2.94
27 | CCCN1CCCC1c1nc(Cc2ccc(F)cc2)no1 (stereo not drawn) | -12.9

Row | SMILES | Percent Effect [%]
28 | CCOc1cc(F)ccc1NS(=O)(=O)c1cc(C)c(C(=O)O)s1 | 4.81
29 | O=C(C1CC1)N1CC[C@H]2C(=O)N(c3ccsc3)CCO[C@H]2C1 | -24.6
30 | O=C(Cc1ccsc1)N1C[C@@H]2OCCN(CC3CCCO3)[C@@H]2C1 (stereo partly drawn) | -0.843
31 | CN(C)C(=O)COCC1C[C@@H]2OCCN(Cc3ccco3)[C@H]2C1 (stereo partly drawn) | -27.3
32 | O=C(c1ccco1)N1CCO[C@@H]2CN(c3ccccc3)CC[C@@H]2C1 | -28.4
33 | CN1CCCC[C@@H]2[C@H]1[C@@H](c1ccccc1)CCN2S(=O)(=O)N1CCCC1 | -11
34 | CCS(=O)(=O)NC[C@]12COC[C@H]1CN(Cc1cc(C)on1)C2 | -29.9
35 | CCc1cccc(C)c1NC(=O)C1CC(=O)N(Cc2ccccn2)C1 (stereo not drawn) | 58.8
36 | CCOCC1CN(C(=O)c2cccn2C)Cc2cnn(CC3CC3)c21 (stereo not drawn) | -11.3
37 | Cc1cnc(CNC(=O)[C@@]23CCO[C@@H]2CCN(c2ncccn2)C3)cn1 | -4.01
38 | Cn1cc(CN2C[C@H]3CCN(C(=O)c4cscn4)C[C@H]3C2)cn1 | -3.8
39 | COCC(=O)N1CC[C@@H]2O[C@H](COCc3ccncc3)CC[C@@H]21 | -12.9
40 | O=C(O)[C@]12CCCN(Cc3ccncc3)[C@@H]1CCN(c1cnccn1)C2 | -7.13
41 | Cc1ccc(-c2cc(C(=O)NCCCc3csc(N)n3)[nH]n2)s1 | 57.8
42 | NC(=O)C1CCCN1C(=O)c1cc(C2CC2)nc2ccc(F)cc12 (stereo not drawn) | -9.51
43 | O=C(c1ccnnc1)N1C[C@H](Oc2cccnc2)[C@H]2OCCC[C@H]21 | -7.04
44 | COc1cccc(C2CCCN2C(=O)c2cc3c([nH]c2=O)CCC3)c1 (stereo not drawn) | 43.2
45 | O=C(CO[C@@H]1CC[C@H]2[C@H]1OCCN2c1ncccn1)N1CCCC1 | -31.3
46 | CN1CCCC[C@@H]2[C@H]1[C@@H](c1ccccc1)CCN2C(=O)c1ccccc1 | -32
47 | c1ccc2c(c1)C(NC1CCCC1)CC21CCNCC1 (stereo not drawn) | -6.43
48 | CN(C)C(=O)COC[C@@H]1CC[C@H]2[C@H](CCN2c2ncccn2)O1 | -0.596
49 | Cc1ccc(C(=O)NC(C)CN2CCCC2=O)c(=O)[nH]1 (stereo not drawn) | -2.59
50 | CC(=O)NC(C)C(=O)Nc1ccc(OCc2cccc(F)c2)cc1C (stereo not drawn) | -35.8
51 | c1ccc2oc(CN3CCCCC3Cn3cncn3)nc2c1 (stereo not drawn) | -0.333
52 | Cc1ccc(CC(=O)N2CC[C@@H]3NC(=O)CC[C@@H]32)cc1 | -1.54
53 | NC(=O)c1ccccc1-n1cc(-c2cccc(C(=O)O)c2)cn1 | 61.5
